Key:
Test in all cases: DAPPL (digital affinity profiling via proximity ligation, sequencing); 10 mM Tris-HCl pH 7.5, 50 mM NaCl, 1 mM DTT, 4% glycerol, room temperature, 30 min; GST-TFs on glutathione beads, 16-mer random dsDNA library, 0.1% formaldehyde crosslink after washing; high values mean tight binding
[1] = molecular target: T1, FLI1 (Homo sapiens, UniProt Q01543 1-452); conditions: protein: recombinant; tags: N-terminal GST; dsDNA, one strand shown
T1 sequence: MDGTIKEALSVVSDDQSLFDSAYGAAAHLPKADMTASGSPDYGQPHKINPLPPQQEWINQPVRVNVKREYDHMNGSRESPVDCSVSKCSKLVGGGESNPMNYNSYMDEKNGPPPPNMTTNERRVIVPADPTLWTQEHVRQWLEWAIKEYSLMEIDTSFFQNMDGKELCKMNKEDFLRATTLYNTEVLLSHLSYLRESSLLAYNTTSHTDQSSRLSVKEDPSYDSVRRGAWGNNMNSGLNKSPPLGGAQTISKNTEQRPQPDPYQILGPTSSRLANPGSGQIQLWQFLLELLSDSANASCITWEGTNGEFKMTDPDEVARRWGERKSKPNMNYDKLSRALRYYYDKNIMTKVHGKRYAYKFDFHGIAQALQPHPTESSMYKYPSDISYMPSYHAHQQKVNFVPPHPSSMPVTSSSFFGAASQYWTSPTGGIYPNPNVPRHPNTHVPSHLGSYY
In short: (§1)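 A tag-only sample was pooled with DNA-barcoded human transcription factors that had been expressed in yeast as GST fusions and captured on glutathione beads. The pools were incubated for 30 min at room temperature with 200 nmole of a random double-stranded 16-mer DNA library in Tris/NaCl/DTT/glycerol buffer, then washed, crosslinked with 0.1% formaldehyde, proximity-ligated (BsaI/T4 ligase, 1 h, 37 °C), PCR-amplified and sequenced on an Illumina NextSeq500. Binding signal is each hexamer's read frequency for a factor divided by its frequency for the tag-only sample.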

[2] = molecular target: T2, ELK1 (Homo sapiens, UniProt P19419 1-428); conditions: protein: recombinant; tags: N-terminal GST; dsDNA, one strand shown
T2 sequence: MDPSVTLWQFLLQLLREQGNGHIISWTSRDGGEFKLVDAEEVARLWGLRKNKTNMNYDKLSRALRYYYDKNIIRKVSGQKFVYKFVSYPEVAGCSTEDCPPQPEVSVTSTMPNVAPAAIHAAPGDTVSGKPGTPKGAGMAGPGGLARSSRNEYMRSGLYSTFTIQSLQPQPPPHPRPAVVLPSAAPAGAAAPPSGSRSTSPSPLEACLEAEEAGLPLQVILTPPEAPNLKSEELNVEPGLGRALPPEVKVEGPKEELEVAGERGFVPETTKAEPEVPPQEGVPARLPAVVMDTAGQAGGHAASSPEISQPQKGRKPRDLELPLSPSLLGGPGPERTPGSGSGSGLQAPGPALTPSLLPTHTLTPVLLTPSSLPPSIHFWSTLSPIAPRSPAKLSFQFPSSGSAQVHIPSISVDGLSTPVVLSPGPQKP
In short: as §1

[3] = molecular target: T3, GABPA (Homo sapiens, UniProt Q06546 1-454); conditions: protein: recombinant; tags: N-terminal GST; dsDNA, one strand shown
T3 sequence: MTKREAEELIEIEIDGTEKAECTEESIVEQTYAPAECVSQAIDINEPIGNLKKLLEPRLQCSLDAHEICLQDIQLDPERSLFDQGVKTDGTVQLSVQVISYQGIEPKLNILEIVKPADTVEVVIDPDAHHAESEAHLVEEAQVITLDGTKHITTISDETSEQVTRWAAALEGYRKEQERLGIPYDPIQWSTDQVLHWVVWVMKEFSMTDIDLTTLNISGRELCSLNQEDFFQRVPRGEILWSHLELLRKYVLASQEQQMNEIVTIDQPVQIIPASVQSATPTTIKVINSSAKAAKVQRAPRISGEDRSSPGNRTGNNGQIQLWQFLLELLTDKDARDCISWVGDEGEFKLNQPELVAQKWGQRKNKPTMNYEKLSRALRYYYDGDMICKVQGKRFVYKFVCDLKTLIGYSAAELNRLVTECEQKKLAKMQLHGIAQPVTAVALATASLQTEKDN
In short: as §1

[4] = molecular target: T4, ERG (Homo sapiens, UniProt P11308 1-479); conditions: protein: recombinant; tags: N-terminal GST; dsDNA, one strand shown
T4 sequence: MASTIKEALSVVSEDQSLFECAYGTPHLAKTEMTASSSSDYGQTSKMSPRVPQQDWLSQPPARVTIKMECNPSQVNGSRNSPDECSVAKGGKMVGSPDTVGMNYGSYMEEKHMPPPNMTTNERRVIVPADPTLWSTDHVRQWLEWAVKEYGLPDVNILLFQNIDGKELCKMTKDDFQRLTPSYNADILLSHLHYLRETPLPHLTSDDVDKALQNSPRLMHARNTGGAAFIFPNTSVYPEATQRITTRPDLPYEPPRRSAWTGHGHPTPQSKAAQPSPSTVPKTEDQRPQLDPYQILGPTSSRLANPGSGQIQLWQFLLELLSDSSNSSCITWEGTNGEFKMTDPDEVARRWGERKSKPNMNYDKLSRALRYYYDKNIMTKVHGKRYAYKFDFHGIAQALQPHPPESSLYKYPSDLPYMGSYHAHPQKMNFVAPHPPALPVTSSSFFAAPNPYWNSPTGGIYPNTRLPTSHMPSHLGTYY
In short: as §1

[5] = molecular target: ELF1 (Homo sapiens, UniProt P32519 1-619); conditions: protein: recombinant; tags: N-terminal GST; dsDNA, one strand shown
In short: as §1

[6] = molecular target: T5, EHF (Homo sapiens, UniProt Q9NZC4 1-300); conditions: protein: recombinant; tags: N-terminal GST; dsDNA, one strand shown
T5 sequence: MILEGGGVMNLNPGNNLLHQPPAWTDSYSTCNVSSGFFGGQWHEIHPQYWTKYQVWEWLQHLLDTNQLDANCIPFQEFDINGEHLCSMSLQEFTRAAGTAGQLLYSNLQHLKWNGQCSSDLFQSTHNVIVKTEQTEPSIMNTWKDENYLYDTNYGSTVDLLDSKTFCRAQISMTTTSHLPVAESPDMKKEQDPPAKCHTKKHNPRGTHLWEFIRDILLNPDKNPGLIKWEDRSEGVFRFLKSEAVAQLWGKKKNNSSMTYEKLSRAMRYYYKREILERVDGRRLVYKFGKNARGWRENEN
In short: as §1

[7] = molecular target: SPI1 (Homo sapiens, UniProt P17947 1-270); conditions: protein: recombinant; tags: N-terminal GST; dsDNA, one strand shown
In short: as §1

[8] = molecular target: SPIB (Homo sapiens, UniProt Q01892 1-262); conditions: protein: recombinant; tags: N-terminal GST; dsDNA, one strand shown
In short: as §1

[9] = molecular target: T6, ELK3 (Homo sapiens, UniProt P41970 1-407); conditions: protein: recombinant; tags: N-terminal GST; dsDNA, one strand shown
T6 sequence: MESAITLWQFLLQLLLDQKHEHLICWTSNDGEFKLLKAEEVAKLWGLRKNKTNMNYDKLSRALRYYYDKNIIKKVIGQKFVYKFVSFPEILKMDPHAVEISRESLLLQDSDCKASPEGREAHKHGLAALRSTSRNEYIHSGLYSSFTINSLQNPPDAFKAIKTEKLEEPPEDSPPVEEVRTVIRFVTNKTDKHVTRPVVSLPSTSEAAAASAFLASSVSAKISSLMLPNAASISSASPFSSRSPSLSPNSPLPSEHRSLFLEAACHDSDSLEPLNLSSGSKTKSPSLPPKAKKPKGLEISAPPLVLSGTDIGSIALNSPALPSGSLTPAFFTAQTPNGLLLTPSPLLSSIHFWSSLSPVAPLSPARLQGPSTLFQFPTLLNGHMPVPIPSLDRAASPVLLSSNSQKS
In short: as §1

[10] = molecular target: T7, FEV (Homo sapiens, UniProt Q99581 1-238); conditions: protein: recombinant; tags: N-terminal GST; dsDNA, one strand shown
T7 sequence: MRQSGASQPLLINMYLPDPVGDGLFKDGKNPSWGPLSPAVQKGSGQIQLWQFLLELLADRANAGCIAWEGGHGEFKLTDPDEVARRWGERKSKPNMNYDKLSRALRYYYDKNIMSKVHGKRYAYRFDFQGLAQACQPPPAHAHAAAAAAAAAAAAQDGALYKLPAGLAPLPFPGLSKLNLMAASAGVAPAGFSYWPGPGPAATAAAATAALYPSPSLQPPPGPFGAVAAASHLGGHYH
In short: as §1

[11] = molecular target: ETV5 (Homo sapiens, UniProt P41161 1-510); conditions: protein: recombinant; tags: N-terminal GST; dsDNA, one strand shown
In short: as §1

[12] = molecular target: HSF1 (Homo sapiens, UniProt Q00613 1-529); conditions: protein: recombinant; tags: N-terminal GST; chain copies: 3; dsDNA, one strand shown
In short: as §1

[13] = molecular target: T8, SPIC (Homo sapiens, UniProt Q8N5J4 1-248); conditions: protein: recombinant; tags: N-terminal GST; dsDNA, one strand shown
T8 sequence: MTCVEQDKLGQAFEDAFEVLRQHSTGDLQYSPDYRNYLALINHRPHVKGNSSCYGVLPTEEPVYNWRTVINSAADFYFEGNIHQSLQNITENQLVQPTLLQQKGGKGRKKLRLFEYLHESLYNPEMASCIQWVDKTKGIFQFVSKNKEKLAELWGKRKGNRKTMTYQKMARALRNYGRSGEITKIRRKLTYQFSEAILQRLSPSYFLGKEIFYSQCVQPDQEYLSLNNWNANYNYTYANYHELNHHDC
In short: as §1

[14] = molecular target: ELF4 (Homo sapiens, UniProt Q99607 1-663); conditions: protein: recombinant; tags: N-terminal GST; dsDNA, one strand shown
In short: as §1

[15] = molecular target: T9, ELK4 (Homo sapiens, UniProt P28324-2 1-405); conditions: protein: recombinant; tags: N-terminal GST; dsDNA, one strand shown
T9 sequence: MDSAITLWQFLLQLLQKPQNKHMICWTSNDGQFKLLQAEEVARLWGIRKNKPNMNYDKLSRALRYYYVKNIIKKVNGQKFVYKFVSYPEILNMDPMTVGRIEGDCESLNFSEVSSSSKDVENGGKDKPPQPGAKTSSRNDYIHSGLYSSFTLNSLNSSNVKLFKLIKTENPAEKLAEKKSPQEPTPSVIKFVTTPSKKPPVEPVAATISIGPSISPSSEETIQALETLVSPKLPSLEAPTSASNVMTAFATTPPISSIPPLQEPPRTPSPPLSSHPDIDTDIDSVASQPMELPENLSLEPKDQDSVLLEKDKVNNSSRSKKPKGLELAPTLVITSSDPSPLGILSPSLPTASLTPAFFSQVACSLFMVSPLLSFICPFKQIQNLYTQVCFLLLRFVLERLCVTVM
In short: as §1

[16] = molecular target: T10, ETV2 (Homo sapiens, UniProt O00321 1-342); conditions: protein: recombinant; tags: N-terminal GST; dsDNA, one strand shown
T10 sequence: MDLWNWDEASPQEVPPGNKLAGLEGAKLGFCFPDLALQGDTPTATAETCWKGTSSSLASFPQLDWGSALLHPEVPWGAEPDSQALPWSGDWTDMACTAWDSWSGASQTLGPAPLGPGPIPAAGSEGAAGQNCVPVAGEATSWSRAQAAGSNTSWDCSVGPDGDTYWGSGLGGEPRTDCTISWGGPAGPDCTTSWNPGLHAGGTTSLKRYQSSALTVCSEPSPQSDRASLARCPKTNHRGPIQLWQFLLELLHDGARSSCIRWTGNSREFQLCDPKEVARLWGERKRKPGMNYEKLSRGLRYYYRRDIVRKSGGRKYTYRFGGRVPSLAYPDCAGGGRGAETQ
In short: as §1

[17] = molecular target: T11, ELF3 (Homo sapiens, UniProt P78545 1-371); conditions: protein: recombinant; tags: N-terminal GST; dsDNA, one strand shown
T11 sequence: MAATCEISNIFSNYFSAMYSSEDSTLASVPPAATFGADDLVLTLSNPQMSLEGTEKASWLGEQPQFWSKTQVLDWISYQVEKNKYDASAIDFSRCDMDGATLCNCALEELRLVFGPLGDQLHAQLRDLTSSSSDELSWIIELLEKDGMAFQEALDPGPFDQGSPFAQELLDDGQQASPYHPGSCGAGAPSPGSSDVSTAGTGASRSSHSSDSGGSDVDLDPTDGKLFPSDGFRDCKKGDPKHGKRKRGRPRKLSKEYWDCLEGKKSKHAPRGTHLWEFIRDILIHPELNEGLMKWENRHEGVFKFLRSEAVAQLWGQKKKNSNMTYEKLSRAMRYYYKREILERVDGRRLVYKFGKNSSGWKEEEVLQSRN
In short: as §1

[18] = molecular target: CRX (Homo sapiens, UniProt O43186 1-299); conditions: protein: recombinant; tags: N-terminal GST; dsDNA, one strand shown
In short: as §1

[19] = molecular target: ETV1 (Homo sapiens, UniProt P50549 1-477); conditions: protein: recombinant; tags: N-terminal GST; dsDNA, one strand shown
In short: as §1

SPIB, sequence (Q01892 whole entry): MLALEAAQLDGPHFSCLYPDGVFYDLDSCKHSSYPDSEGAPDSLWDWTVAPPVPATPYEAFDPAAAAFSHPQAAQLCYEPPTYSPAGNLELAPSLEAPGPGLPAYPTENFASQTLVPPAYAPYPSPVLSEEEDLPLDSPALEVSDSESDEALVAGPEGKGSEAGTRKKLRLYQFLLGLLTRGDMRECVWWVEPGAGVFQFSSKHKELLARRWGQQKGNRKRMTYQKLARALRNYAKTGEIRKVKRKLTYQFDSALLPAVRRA
ELF1, sequence (P32519 whole entry): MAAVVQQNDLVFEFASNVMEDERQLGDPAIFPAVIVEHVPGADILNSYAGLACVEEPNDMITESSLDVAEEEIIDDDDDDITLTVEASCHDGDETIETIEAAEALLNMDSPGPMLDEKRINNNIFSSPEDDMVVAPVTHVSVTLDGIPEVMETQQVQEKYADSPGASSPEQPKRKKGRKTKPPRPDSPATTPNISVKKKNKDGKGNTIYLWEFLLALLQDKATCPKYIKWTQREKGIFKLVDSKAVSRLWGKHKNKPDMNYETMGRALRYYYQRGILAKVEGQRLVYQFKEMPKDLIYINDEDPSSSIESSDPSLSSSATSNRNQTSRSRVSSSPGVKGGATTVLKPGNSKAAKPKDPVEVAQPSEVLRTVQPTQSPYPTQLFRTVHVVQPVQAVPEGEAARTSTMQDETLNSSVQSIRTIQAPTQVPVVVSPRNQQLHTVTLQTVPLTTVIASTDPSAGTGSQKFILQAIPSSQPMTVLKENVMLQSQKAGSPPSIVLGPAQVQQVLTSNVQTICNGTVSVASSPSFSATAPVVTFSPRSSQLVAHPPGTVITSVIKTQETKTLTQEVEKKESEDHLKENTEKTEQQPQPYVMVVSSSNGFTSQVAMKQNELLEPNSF
CRX, sequence (O43186 whole entry): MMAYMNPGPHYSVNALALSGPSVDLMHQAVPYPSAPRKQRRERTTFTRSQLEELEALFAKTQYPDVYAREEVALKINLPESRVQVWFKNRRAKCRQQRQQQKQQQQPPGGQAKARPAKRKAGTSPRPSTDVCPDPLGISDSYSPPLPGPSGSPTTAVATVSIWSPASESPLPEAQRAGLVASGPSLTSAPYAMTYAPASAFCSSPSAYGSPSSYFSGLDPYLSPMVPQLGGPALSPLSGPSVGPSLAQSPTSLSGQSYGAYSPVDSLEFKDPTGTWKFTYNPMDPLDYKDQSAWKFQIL
ELF4, sequence (Q99607 whole entry): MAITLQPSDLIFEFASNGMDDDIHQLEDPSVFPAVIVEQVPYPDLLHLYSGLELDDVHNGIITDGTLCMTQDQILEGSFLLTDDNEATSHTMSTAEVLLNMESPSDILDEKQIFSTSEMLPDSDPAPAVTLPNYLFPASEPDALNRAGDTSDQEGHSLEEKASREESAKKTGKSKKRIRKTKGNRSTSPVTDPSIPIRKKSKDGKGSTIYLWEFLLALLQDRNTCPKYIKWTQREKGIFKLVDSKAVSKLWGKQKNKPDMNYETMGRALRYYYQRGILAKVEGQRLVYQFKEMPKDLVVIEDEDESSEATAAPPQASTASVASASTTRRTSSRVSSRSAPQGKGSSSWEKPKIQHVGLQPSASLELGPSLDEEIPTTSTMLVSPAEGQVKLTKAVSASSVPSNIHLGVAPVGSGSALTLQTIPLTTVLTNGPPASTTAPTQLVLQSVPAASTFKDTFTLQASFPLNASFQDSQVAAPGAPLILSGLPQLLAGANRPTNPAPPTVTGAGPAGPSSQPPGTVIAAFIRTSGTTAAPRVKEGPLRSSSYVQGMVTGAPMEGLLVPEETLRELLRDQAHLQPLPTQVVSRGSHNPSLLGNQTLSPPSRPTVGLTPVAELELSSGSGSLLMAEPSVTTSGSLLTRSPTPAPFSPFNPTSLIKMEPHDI
ETV1, sequence (P50549 whole entry): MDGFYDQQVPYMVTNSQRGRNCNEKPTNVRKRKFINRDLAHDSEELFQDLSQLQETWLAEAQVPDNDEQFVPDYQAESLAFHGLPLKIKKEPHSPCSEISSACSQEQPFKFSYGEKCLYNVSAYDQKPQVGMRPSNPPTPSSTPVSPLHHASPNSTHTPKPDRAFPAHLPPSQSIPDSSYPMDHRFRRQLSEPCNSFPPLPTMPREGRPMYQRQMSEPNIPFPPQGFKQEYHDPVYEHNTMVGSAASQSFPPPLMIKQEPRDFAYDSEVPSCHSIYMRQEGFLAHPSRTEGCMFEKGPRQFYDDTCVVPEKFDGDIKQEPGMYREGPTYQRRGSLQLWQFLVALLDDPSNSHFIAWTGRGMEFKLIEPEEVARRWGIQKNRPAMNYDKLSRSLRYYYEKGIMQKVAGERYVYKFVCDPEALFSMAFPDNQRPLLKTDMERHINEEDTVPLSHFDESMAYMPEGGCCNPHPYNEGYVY
HSF1, sequence (Q00613 whole entry): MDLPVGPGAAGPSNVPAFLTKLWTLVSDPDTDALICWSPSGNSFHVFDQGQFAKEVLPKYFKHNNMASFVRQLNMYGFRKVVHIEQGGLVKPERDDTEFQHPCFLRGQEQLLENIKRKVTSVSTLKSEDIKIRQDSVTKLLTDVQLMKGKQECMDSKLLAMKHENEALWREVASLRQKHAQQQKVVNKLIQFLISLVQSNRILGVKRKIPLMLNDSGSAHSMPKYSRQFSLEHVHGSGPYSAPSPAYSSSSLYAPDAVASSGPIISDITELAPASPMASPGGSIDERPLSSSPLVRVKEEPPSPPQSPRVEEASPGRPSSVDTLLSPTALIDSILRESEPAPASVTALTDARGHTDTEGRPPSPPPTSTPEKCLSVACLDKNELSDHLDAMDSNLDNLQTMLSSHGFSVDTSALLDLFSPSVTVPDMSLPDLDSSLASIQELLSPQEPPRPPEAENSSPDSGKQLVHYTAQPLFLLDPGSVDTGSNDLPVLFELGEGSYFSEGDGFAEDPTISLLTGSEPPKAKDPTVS
ETV5, sequence (P41161 whole entry): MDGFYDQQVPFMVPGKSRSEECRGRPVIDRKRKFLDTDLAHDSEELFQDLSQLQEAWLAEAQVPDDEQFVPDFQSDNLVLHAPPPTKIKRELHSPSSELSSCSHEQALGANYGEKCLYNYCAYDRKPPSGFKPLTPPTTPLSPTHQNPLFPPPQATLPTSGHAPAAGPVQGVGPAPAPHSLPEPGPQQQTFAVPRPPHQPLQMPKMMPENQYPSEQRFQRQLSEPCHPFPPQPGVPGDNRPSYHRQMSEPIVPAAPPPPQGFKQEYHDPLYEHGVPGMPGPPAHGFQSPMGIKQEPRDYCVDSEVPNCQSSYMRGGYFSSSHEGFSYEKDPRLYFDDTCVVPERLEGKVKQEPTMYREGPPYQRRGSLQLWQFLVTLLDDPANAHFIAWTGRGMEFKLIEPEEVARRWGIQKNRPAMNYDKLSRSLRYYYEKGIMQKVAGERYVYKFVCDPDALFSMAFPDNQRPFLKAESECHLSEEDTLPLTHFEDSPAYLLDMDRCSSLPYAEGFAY

Sequence: ATCAAC
- binding signal [1]: 1.12 fold enrichment (6-mer frequency, TF over GST control)
- binding signal [2]: 1.19 fold enrichment (6-mer frequency, TF over GST control)
- binding signal [3]: 1.19 fold enrichment (6-mer frequency, TF over GST control)
- binding signal [4]: 1.07 fold enrichment (6-mer frequency, TF over GST control)
- binding signal [5]: 1.13 fold enrichment (6-mer frequency, TF over GST control)
- binding signal [6]: 1.12 fold enrichment (6-mer frequency, TF over GST control)
- binding signal [7]: 1.08 fold enrichment (6-mer frequency, TF over GST control)
- binding signal [8]: 1.1 fold enrichment (6-mer frequency, TF over GST control)
- binding signal [9]: 1.21 fold enrichment (6-mer frequency, TF over GST control)
- binding signal [10]: 1.13 fold enrichment (6-mer frequency, TF over GST control)
- binding signal [11]: 1.04 fold enrichment (6-mer frequency, TF over GST control)
- binding signal [12]: 1.02 fold enrichment (6-mer frequency, TF over GST control)
- binding signal [13]: 1.03 fold enrichment (6-mer frequency, TF over GST control)
- binding signal [14]: 1.09 fold enrichment (6-mer frequency, TF over GST control)
- binding signal [15]: 1.14 fold enrichment (6-mer frequency, TF over GST control)
- binding signal [16]: 1.18 fold enrichment (6-mer frequency, TF over GST control)
- binding signal [17]: 1.08 fold enrichment (6-mer frequency, TF over GST control)
- binding signal [18]: 1.25 fold enrichment (6-mer frequency, TF over GST control)
- binding signal [19]: 1.1 fold enrichment (6-mer frequency, TF over GST control)

Source: PMC7862700, “An all-to-all approach to the identification of sequence-specific readers for epigenetic DNA modifications on cytosine”
